High-throughput results as filed in PubChem BioAssay.
HepG2 tox-1: HepG2 cytotoxicity, counter-screen for TGF-b inhibitors | HepG2 CAGA-GFP viability, ATP luminescence, 18 h | Potency, µM (top dose mostly 46.1 µM), for inactives: at the highest dose activity change, negative = cytotoxicity, usual class: cytotoxic | 410,000 tested, 0.76% active; further: potency means the concentration at half of the fitted maximal effect
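HepG2 CAGA-GFP cells (1000/well, DMEM with 1% FBS) received compound, then TGF-beta at 500 pg/mL final, and were incubated 18 hours at 37 degrees C. Viability was read by CellTiter-Glo luminescence. Media-only wells were set as complete cell-killing and DMSO as no toxicity.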
TDP1 cell noCPT: qHTS for Inhibitors of human tyrosyl-DNA phosphodiesterase 1 (TDP1): qHTS in cells in absence of CPT. DT40 Tdp1-/- hTDP1 cells, no CPT, ATP luminescence, 48 h. Potency, µM (titrated, usually from 46.2 µM), without a hit: at the highest dose activity change, negative = growth inhibition, actives largely listed as inhibitors. 420,000 tested, 15% active. AID 686978, 2013; further: potency means the concentration at half of the fitted maximal effect; on the % scale 0 is the no-effect control and ±100 the full control effect; nearly all actives have a fitted effect of over 55% in size
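Growth kinetics read by CellTiter-Glo luminescence after ≥48 hr at 37 °C. Cells: DT40 Tdp1-/- stably carrying human TDP1, 400 per well, compound exposure in the absence of CPT (DMSO vehicle).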
TGFb SMAD3 inh: inhibitors of TGF-b signaling | HepG2 CAGA-GFP TGF-b/SMAD3 reporter, GFP fluorescence, 18 h; TGF-beta stimulated, 500 pg/mL final | Potency, µM (titrated, usually from 46.1 µM), for the others: top-dose activity, negative = inhibition, most hits filed as inhibitors | 410,000 tested, 1.2% active; further: potency means the concentration at half of the fitted maximal effect; on the % scale 0 is the no-effect control and ±100 the full control effect; nearly all actives have a fitted effect of over 65% in size
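Read-out: total well GFP (ex488/em500-530) summed from mean per-cell fluorescence. Cells: HEPG2 CAGA-GFP, 1% FBS DMEM, 18 h at 37 degrees C with 500 pg/mL final TGF-beta. Unstimulated wells served as the full-inhibition control; stimulated DMSO wells = 0%.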
IL1B secr inh: inflammasome signaling inhibition, IL-1 beta readout; THP-1 LPS/ATP IL-1B secretion, AlphaLISA, 16 h; hits give low values; activity change, % at 57.5 µM; 360,000 tested, 4.7% active; in the data active means activity change below about -50%; inconclusive means mostly about -30% to -49%; further: on the % scale 0 is the no-effect control and ±100 the full control effect
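THP-1 cells pretreated 1 hr with compounds (up to 57.5 uM final), then stimulated with LPS (250 ng/mL final) plus ATP (1.25 mM final); secreted IL-1B measured by AlphaLISA after 16 hr, decreased signal indicating inhibition.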
TDP1 block: blocks human tyrosyl-DNA phosphodiesterase 1. recombinant TDP1, AlphaScreen DNA substrate cleavage. Potency, µM (top dose mostly 130 µM), for the others: top-dose activity change, negative = inhibition, usual class: inhibitors. 350,000 tested, 0.28% active; further: potency means the concentration at half of the fitted maximal effect; on the % scale 0 is the no-effect control and ±100 the full control effect; nearly all actives have a fitted effect of over 40% in size
Target sequence (Q9NUW8 whole entry, looked up): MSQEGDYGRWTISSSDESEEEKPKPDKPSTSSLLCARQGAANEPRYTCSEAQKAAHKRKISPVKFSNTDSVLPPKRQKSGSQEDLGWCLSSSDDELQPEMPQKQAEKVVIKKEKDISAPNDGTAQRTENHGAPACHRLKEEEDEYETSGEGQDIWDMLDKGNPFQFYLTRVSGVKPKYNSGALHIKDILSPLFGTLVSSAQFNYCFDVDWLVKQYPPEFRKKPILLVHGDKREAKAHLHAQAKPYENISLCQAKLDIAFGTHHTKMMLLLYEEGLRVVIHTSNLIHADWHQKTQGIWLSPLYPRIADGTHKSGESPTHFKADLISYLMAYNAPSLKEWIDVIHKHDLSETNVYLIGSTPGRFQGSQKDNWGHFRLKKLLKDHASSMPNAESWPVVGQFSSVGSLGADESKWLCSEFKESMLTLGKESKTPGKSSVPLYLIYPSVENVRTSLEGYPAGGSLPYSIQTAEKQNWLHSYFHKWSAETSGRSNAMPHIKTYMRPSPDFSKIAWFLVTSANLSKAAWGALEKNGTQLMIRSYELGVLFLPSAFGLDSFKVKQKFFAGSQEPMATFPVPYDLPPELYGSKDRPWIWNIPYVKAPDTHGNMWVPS
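Here, a 5' biotin and 3' phosphotyrosine-FITC DNA oligonucleotide reports Tdp1 activity: intact substrate bridges AlphaScreen beads, while cleavage leaves a 3' phosphate and drops signal. All incubations at room temperature.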
TDP1 cell CPT: DT40-hTDP1 cell growth loss with CPT; 420,000 tested, 12% active; chicken DT40 Tdp1-/-;hTDP1 cells + 20 nM CPT, ATP luminescence, 48 h; Potency, µM (series often up to 46.2 µM), inactives show top-dose activity change, negative = growth inhibition, actives largely listed as inhibitors; further: potency means the concentration at half of the fitted maximal effect; on the % scale 0 is the no-effect control and ±100 the full control effect; nearly all actives have a fitted effect of over 55% in size
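Cell growth measured by CellTiter-Glo luminescence after a minimum 48 h, 37 C compound exposure with 20 nM CPT in Tdp1-knockout DT40 cells stably expressing hTDP1, seeded 400/well; qHTS titration format.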
TGFb CAGA inh: confirmation of TGF-b signaling inhibitors in HepG2 reporter cells; 1,600 tested, 63% active; shares compounds with TGFb SMAD3 inh; Potency, µM (titrated, usually from 46.1 µM), without a hit: top-dose activity, negative = inhibition, usual class: inhibitors; AID 720534; HepG2 CAGA-GFP TGF-b reporter, GFP fluorescence, 18 h; cells stimulated with TGF-beta, 500 pg/mL; further: potency means the concentration at half of the fitted maximal effect; on the % scale 0 is the no-effect control and ±100 the full control effect; nearly all actives have a fitted effect of over 65% in size
HepG2 tox-2: counter-screen for TGF-b inhibitors: cytotoxicity in HepG2 cells. Potency, µM (series often up to 46.1 µM), for inactives: top-dose activity, negative = cytotoxicity, usual class: inhibitors. AID 720535. 1,600 tested, 27% active. shares compounds with TGFb SMAD3 inh. HepG2 CAGA-GFP viability, ATP luminescence, 18 h; cells stimulated with TGF-beta, 500 pg/mL; further: potency means the concentration at half of the fitted maximal effect; on the % scale 0 is the no-effect control and ±100 the full control effect; nearly all actives have a fitted effect of over 70% in size
CCL64 TGFb inh: blocks TGF-b signaling in CCL64 reporter cells | AID 720536 | CCL64 CAGA-GFP reporter, TGF-b stimulated, GFP fluorescence, 18 h | 1,600 tested, 41% active | Potency, µM (series often up to 46.1 µM), for the others: at the highest dose activity, negative = inhibition, usual class: inhibitors | shares compounds with TGFb SMAD3 inh; further: potency means the concentration at half of the fitted maximal effect; nearly all actives have a fitted effect of over 65% in size
COP TGFb inh: blocks TGF-b signaling in HepG2 COP reporter. 1,600 tested, 3% active. HepG2 COP-GFP TGF-b reporter, GFP fluorescence, 18 h; cells stimulated by added recombinant TGF-beta. shares compounds with TGFb SMAD3 inh. Potency, µM (titrated, usually from 46.1 µM), without a hit: at the highest dose activity, negative = inhibition, usual class: inhibitors; further: potency means the concentration at half of the fitted maximal effect; nearly all actives have a fitted effect of over 70% in size
Starred values were filed as active, the others as inactive; ? = inconclusive; . = no result given; ! = not confirmed by another sample; [ ] = remark or other dose. Shown are actives, neighbours in structure and some others; about 19% of the full set was active somewhere. Unless noted, the call rests on the fitted dose curve; in most records, active means well fitted curve in the direction sought with a large enough effect; inconclusive means small, poorly fitted or top-dose-only effect, or another doubt; inactive means no such curve, though single readings can be large; an effect the other way counts as inactive or inconclusive.

SMILES	HepG2 tox-1	TDP1 cell noCPT	TGFb SMAD3 inh	IL1B secr inh	TDP1 block	TDP1 cell CPT	TGFb CAGA inh	HepG2 tox-2	CCL64 TGFb inh	COP TGFb inh
Cc1ccc(-c2ccc3c(c2)O[C@H](CN(C)C(=O)CC2CC2)[C@H](C)CN([C@@H](C)CO)S3(=O)=O)cc1	3%	-23%	-10%	-1	.	-6%	.	.	.	.
O=C(OCc1cn([C@H]2CN(Cc3cccs3)[C@@H](c3ccc(Cl)cc3)C[C@@H]2O)nn1)c1ccccc1	-10%	-26%	-14%	18	.	?	.	.	.	.
CCOC(=O)c1c(C)oc2c1C(=O)c1ccccc1C2=O	5µM*	4.1µM*	5µM*	60	5%	4.6µM*	5.2µM*	5.8µM*	4.6µM*	16µM*
CC(C)(C)c1ccc(Cn2c(=O)cnc3ccccc32)cc1	-16%	16µM*	10µM*	30	.	16µM*	18µM*	?	-27%	-15%
COc1ccc(Cc2c(-c3ccccc3)nc3ccc(Br)cn23)c(C)c1	-19%	21µM*	10µM*	28	.	21µM*	?	?	?	51%
CCOc1ccc(C(=O)NC(=S)Nc2cccc(NC(=O)c3ccco3)c2)cc1[N+](=O)[O-]	-17%	15µM*	8.9µM*	?	2%	?	8.2µM*	-23%	?	-7%
O=C(CNC(=O)c1ccccc1)OC(Cc1ccccc1)C(=O)Nc1cc(C(F)(F)F)ccc1Cl (centres undefined)	.	.	.	.	-3%	.	.	.	.	.
COc1ccccc1OCC(=O)Nc1nc(-c2ccc(Br)cc2)ns1	-2%	-29%	-15%	.	6%	-33%	.	.	.	.
COC(=O)c1ccc(C(NC(=O)OCc2ccccc2)/C(=C/[C@@H](C)C(=O)NCCc2c[nH]c3ccccc23)c2cccnc2)cc1 (some centres undefined)	.	.	.	.	13%	.	.	.	.	.
CC(=O)Oc1ccccc1C(=O)C=Cc1cccc([N+](=O)[O-])c1	-31%	21µM*	7.1µM*	-101*	.	10µM*	10µM*	?	5.8µM*	?
CC1=C(C(=O)Nc2ccccc2)C(c2cccc(Cl)c2)n2nc(SCC(=O)c3ccc(C)cc3)nc2N1 (centres undefined)	-3%	-7%	2%	.	6%	-1%	.	.	.	.
COC(=O)CNC(=O)CSc1nc2sccc2c(=O)n1-c1ccccc1	5%	6%	0%	1	2%	5%	.	.	.	.
O=C(N/N=C/c1ccc[nH]1)c1ccc(COc2cccc3cccnc23)cc1	2%	-47%	1.8µM*	-89*	0%	-16%	18µM*	?	2.1µM*	67%
CNc1nnc(-c2ccc(C)cc2)c2ccccc12	-4%	?	?	29	5%	?	.	.	.	.
CCc1ccccc1N1CCN(S(=O)(=O)c2cc(OC)ccc2OC)CC1	-3%	-28%	?	-7	-3%	-7%	26µM*	?	?	27%
COc1cc(/C=C/C(=O)c2ccc([N+](=O)[O-])o2)ccc1O	-45%	0.52µM*	1.1µM*	-60*	?	0.92µM*	4.1µM*	8.2µM*	2.9µM*	?
O=C(/C=C/c1cccc([N+](=O)[O-])c1)c1cccs1	-37%	2.3µM*	8.9µM*	-88*	0%	3.7µM*	12µM*	18µM*	5.8µM*	23%
COc1ccc(C(=O)N2CCC3(CCN(C(=O)Nc4cccc(F)c4)CC3)CC2)cc1	.	?	.	.	.	-25%	.	.	.	.
CCCCn1c(NC(=O)c2ccco2)c(S(=O)(=O)c2ccc(C)cc2)c2nc3ccccc3nc21	-6%	?	?	0	0%	?	3%	-20%	16µM*	32%
COc1ccc(NC(=O)Cc2ccccc2)cn1	-2%	-3%	2%	16	4%	-8%	.	.	.	.
CN(C)CC1CCCCC1OC(=O)c1ccc(Cl)cc1 (centres undefined)	-43%	?	-5%	-3	2%	-16%	.	.	.	.
O=C(/C(=C/c1ccc(Cl)cc1)c1nc2ccccc2[nH]1)c1cccs1	-106%	4.1µM*	5µM*	-112*	11%	2.9µM*	3.3µM*	2.6µM*	4.1µM*	-20%
Cc1c(-c2ccc(OCCN3CCCCC3)cc2)c(=O)oc2ccc3ccccc3c12	2%	-20%	9%	28	.	10%	.	.	.	.
CCCNC(=O)C1(C)CCN(C(=O)Cc2ccc3ccccc3c2)C1 (centres undefined)	-16%	?	3%	0	.	?	.	.	.	.
CC(=O)N1CCC[C@@]2(CCN(c3ccncc3)C2)C1	.	-4%	.	.	.	-2%	.	.	.	.
COC1=C(Nc2ccc(OC)cc2)C(=O)C(OC)=C(Nc2ccc(OC)cc2)C1=O	3%	-12%	9%	-14	.	6%	.	.	.	.
CC(O)(c1ccccc1)c1nc(-c2ccc(F)c(Cl)c2)cs1 (centres undefined)	-50%	?	?	7	.	?	.	.	.	.
